# Measured values from PubChem BioAssay (Tox21).
# Values joined by “and” are separate entries in the source; they are usually repeats but may differ in a detail not shown here. Equal values may be shown once. Inconclusive results are not listed. A call without a number means that no potency is given here. Where a structure was tested more than once in an assay, its records may differ in their call. Active and inactive are the calls of the source. Unless noted, calls follow the shape of the dose curve; as a rule, active = well fitted curve in the direction sought with a large enough effect in the repeat runs; inconclusive = weak or mixed curves; inactive = no such curve, though single readings can be large; an effect the other way counts as inactive or inconclusive.
# Experiments:
# [1] = qHTS assay to identify small molecule agonists of the RXR signaling pathway - cell viability counter screen (AID 1159529); also: nearly all actives have a fitted effect of over 50% in size; also: potency is read from the fitted curve at half-maximal effect
# In short: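 RXR-alpha-UAS-bla HEK 293T cells in medium with 2% charcoal-stripped FBS were preincubated 5 hr, then exposed to compounds for 16 hr at 37 C. Viability was read as CellTiter-Glo luminescence after 30 min at room temperature.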
# [2] = qHTS assay to identify small molecule antagonists of the retinoid acid receptor (RAR) signaling pathway - cell viability counter screen (AID 1159551); also: nearly all actives have a fitted effect of over 35% in size; also: potency is read from the fitted curve at half-maximal effect
# In short: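 C3RL4 RARE-luciferase line; cpds + retinol 1 uM final, 6 h, 37 C/5% CO2; CellTiter-Glo ATP luminescence, 30 min RT.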
# [3] = qHTS assay to identify small molecule antagonists of the retinoic acid receptor (RAR) signaling pathway (AID 1159552; also: nearly all actives have a fitted effect of over 50% in size; also: potency is read from the fitted curve at half-maximal effect)
# In short: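 RARE-luc C3RL4 cells; cpds + 1 uM (final) retinol, 6 hr, 37 C/5% CO2; luciferase reagent, 30 min RT, luminescence readout. Inhibitors of retinol-driven signal scored.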
# [4] = qHTS assay to identify small molecule antagonists of the estrogen related receptor (ERR) signaling pathway from Tox21 library - cell viability counter screen (AID 1224834); also: nearly all actives have a fitted effect of over 30% in size; also: potency is read from the fitted curve at half-maximal effect
# In short: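 Multiplexed viability counter screen in ERR cells: 17.5 h compound exposure at 37 C, CellTiter-Fluor added, 30 min at 37 C/5% CO2, fluorescence read.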
# [5] = target: Luciferin 4-monooxygenase (Photinus pyralis) (UniProt P08659); assay: qHTS assay to identify small molecule inhibitors of firefly luciferase (AID 1224835); also: nearly all actives have a fitted effect of over 25% in size; also: potency is read from the fitted curve at half-maximal effect
# Chain of Luciferin 4-monooxygenase (Photinus pyralis) (P08659 whole entry, looked up): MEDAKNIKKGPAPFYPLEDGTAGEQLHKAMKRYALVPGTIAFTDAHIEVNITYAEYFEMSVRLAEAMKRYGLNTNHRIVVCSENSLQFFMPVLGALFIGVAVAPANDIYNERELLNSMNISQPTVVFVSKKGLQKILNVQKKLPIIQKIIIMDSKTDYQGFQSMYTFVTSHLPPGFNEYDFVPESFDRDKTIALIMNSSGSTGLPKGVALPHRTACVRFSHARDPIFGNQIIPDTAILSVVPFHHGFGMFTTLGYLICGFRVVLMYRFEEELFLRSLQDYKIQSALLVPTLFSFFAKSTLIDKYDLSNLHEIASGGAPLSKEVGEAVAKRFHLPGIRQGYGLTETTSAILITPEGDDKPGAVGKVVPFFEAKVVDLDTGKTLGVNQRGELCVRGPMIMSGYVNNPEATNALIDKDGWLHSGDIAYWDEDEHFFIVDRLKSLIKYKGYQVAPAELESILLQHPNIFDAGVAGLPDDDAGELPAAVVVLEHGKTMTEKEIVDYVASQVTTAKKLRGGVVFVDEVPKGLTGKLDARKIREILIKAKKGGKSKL
# In short: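 Biochemical qHTS: compounds run as interplate titrations against purified firefly enzyme, with D-luciferin and ATP each at its KM concentration. Light output recorded by CCD imaging.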
# [6] = qHTS assay to identify small molecule agonists of the constitutive androstane receptor (CAR) signaling pathway - cell viability counter screen (AID 1224836); also: nearly all actives have a fitted effect of over 45% in size; also: potency is read from the fitted curve at half-maximal effect
# In short: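 HepG2 cells stably carrying hCAR and a CYP2B6-2.2kb reporter were plated 4 h, then given compounds at 15 concentrations plus PK11195 (final 0.75 uM). After 23 h at 37 C, viability was read by CellTiter-Fluor fluorescence.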
# [7] = qHTS assay to identify small molecule antagonists of the constitutive androstane receptor (CAR) signaling pathway - cell viability counter screen (AID 1224837); also: nearly all actives have a fitted effect of over 45% in size; also: potency is read from the fitted curve at half-maximal effect
# In short: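 Read-out: CellTiter-Fluor fluorescence after 23 hr at 37 C/5% CO2. Cells: HepG2 double-stable for hCAR and CYP2B6-2.2kb. Compounds tested at 15 concentrations in the presence of CITCO, final concentration 50 nM.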
# [8] = target: Nuclear receptor subfamily 1 group I member 3 (Homo sapiens) (UniProt Q14994); assay: qHTS assay to identify small molecule agonists of the constitutive androstane receptor (CAR) signaling pathway (AID 1224839); also: nearly all actives have a fitted effect of over 15% in size; also: potency is read from the fitted curve at half-maximal effect;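 as to activation: HepG2 cells stably carrying human CAR and a CYP2B6 luciferase reporter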
# Chain of Nuclear receptor subfamily 1 group I member 3 (Homo sapiens) (Q14994 whole entry, looked up): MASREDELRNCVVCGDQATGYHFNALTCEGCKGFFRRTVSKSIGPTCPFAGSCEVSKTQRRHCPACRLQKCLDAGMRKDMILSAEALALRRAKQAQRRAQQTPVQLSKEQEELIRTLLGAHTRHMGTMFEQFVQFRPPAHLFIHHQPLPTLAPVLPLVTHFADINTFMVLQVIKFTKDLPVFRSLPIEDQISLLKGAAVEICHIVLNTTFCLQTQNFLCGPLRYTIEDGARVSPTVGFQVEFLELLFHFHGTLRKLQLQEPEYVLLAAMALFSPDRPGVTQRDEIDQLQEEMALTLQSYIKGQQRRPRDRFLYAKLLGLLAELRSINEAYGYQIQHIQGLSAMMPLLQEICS
# In short: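 HepG2 cells stably expressing hCAR and a CYP2B6-2.2kb luciferase reporter were treated with compounds at 15 concentrations plus 0.75 uM PK11195 (final) for 24 h at 37 C; luminescence was read after ONE-Glo addition.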
# [9] = qHTS assay to identify small molecule antagonists of the estrogen related receptor signaling pathway with the pleiotropic PPARgamma coactivator (PGC) from Tox21 10K library - cell viability counter screen (AID 1224840; active = well fitted cell-killing curve with a large enough effect in the repeat runs, not every such curve was filed as active; also: nearly all actives have a fitted effect of over 40% in size; also: potency is read from the fitted curve at half-maximal effect)
# In short: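 Fluorescence read-out of CellTiter-Fluor viability reagent, added after cells had been exposed to compound in DMSO for 17.5 h at 37 C; 30 min development at 37 C/5% CO2. Cells: PGC/ERR line, 2,000/well.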
# [10] = qHTS assay to identify small molecule agonists of the hypoxia (HIF-1) signaling pathway - cell viability counter screen (AID 1224844; calls by dose curve; also: nearly all actives have a fitted effect of over 50% in size; also: potency is read from the fitted curve at half-maximal effect)
# In short: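 CellTiter-Glo luminescence read-out, 30 min RT, taken in the same wells as the beta-lactamase HRE reporter assay; HRE-bla ME-180 cells, 0.5% dialyzed FBS, 17 hr compound treatment at 37C, 5% CO2.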
# [11] = qHTS assay to identify small molecule agonists of the retinoic acid receptor (RAR) signaling pathway (AID 1159553); details: C3RL4 RARE luciferase reporter, agonist, 6 h; activation: at 73.3 µM (top of the series) unless noted
# In short: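 RARE-luc C3RL4 cells; overnight attachment 37 C/5% CO2; compound (DMSO) 6 hr; luciferase reagent, 30 min RT; luminescence read-out.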
# [12] = target: Nuclear receptor subfamily 1 group I member 3 (Homo sapiens) (UniProt Q14994); assay: qHTS assay to identify small molecule antagonists of the constitutive androstane receptor (CAR) signaling pathway (AID 1224838); also: nearly all actives have a fitted effect of over 40% in size; also: potency is read from the fitted curve at half-maximal effect
# In short: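 Read-out: ONE-Glo luciferase luminescence after 30 min at room temperature. HepG2-CYP2B6-hCAR double-stable cells, compounds in 15-point titration plus 50 nM CITCO final, 24 h at 37 C/5% CO2.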
# [13] = qHTS assay to identify small molecule antagonists of the estrogen related receptor signaling pathway with the pleiotropic PPARgamma coactivator (PGC) from Tox21 10K library (AID 1224841; call rule not given here; also: actives are mostly falling curves and most rising ones were filed inactive; nearly all actives have a fitted effect of over 50% in size; also: potency is read from the fitted curve at half-maximal effect)
# In short: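 Luminescence read-out (One-Glo luciferase reagent, 30 min at room temperature) from PGC/ERR cells exposed to DMSO-dissolved test compounds for 18 h at 37 C; cells, 2,000 per well, had been preincubated 6 h before compound transfer.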
# [14] = qHTS assay to identify small molecule agonists of the estrogen related receptor signaling pathway with the pleiotropic PPARgamma coactivator (PGC) from Tox21 10K library (AID 1224842); also: nearly all actives have a fitted effect of over 15% in size
# In short: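 PGC/ERR reporter cell line, 2,000 cells per well, incubated 6 h at 37 C before 23 nL compound in DMSO was added. After 18 h at 37 C, One-Glo luminescence read following 30 min at room temperature.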
# [15] = qHTS assay to identify small molecule agonists of the estrogen related receptor (ERR) signaling pathway (AID 1224820)
# In short: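 An ERR cell line provided by NTP was seeded at 2,000 cells per well and allowed to settle for 6 h before compounds in DMSO were added. After 18 h at 37 C, luciferase activity was measured by One-Glo luminescence.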
# [16] = tested on: estrogen-related receptor alpha (ERRalpha) with PGC-1alpha coactivator, human; assay: qHTS assay to identify small molecule antagonists of the estrogen related receptor signaling pathway with the pleiotropic PPARgamma coactivator (PGC) (AID 1224821; calls by dose curve; also: nearly all actives have a fitted effect of over 50% in size; also: potency is read from the fitted curve at half-maximal effect)
# In short: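 A PGC/ERR cell line supplied by NTP is seeded, allowed 6 h at 37 C, and treated with test compounds in DMSO for 18 h. Signal is then measured as luciferase luminescence using One-Glo.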
# [17] = target: Thyrotropin receptor (Homo sapiens) (UniProt P16473); assay: qHTS assay to identify small molecule agonists of the thyroid stimulating hormone receptor (TSHR) signaling pathway (AID 1224843; calls by dose curve; also: nearly all actives have a fitted effect of over 45% in size)
# Chain of Thyrotropin receptor (Homo sapiens) (P16473 whole entry, looked up): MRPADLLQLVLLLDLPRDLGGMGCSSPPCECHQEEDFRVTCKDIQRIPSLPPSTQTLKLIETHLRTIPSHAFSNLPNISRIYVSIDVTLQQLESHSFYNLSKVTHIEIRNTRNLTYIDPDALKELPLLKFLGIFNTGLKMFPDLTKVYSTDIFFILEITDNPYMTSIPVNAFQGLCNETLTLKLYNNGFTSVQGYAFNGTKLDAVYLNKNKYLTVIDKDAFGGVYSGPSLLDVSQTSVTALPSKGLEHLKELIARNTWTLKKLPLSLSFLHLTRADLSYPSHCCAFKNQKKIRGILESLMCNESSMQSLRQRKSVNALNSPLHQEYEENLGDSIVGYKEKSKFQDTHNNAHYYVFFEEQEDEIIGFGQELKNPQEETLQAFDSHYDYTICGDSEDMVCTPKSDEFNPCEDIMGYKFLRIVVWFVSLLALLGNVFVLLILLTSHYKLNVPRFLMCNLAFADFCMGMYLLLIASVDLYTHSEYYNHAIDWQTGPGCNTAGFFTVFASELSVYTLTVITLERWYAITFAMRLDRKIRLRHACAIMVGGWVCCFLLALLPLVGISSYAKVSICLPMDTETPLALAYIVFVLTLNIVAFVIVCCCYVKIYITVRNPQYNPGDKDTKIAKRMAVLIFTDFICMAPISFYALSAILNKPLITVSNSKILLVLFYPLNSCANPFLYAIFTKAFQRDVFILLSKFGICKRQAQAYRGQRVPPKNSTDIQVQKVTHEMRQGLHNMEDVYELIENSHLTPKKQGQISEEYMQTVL
# In short: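 Agonist-mode screen: TSHR HEK293 cells received test chemicals for half an hour at room temperature, then HTRF cAMP detection reagents for one hour prior to fluorescence measurement. Each chemical ran as a 15-concentration series, triplicated.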
# [18] = qHTS assay to identify small molecule antagonists of the estrogen related receptor (ERR) signaling pathway - cell viability counter screen (AID 1224818)
# In short: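 Fluorescence from CellTiter-Fluor, read 30 min after reagent addition at 37 C, measured viability of ERR cells exposed to compounds for 17.5 h. Cells had settled 6 h before dosing.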
# [19] = qHTS assay to identify small molecule antagonists of the estrogen related receptor (ERR) signaling pathway (AID 1224819)
# In short: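 Luminescence readout (One-Glo, 30 min, RT) of ERR cell line after 18 h compound exposure at 37 C; cells seeded 2,000/well, pre-incubated 6 h, compounds pinned from DMSO stocks.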
# [20] = qHTS assay to identify small molecule agonists of the estrogen related receptor signaling pathway with the pleiotropic PPARgamma coactivator (PGC) (AID 1224823)
# In short: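 Compounds dissolved in DMSO are added by pin tool to PGC/ERR cells that have settled for 6 h, and incubation continues 18 h at 37 C. Reporter output is measured as One-Glo luminescence.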
Structure (SMILES),Potency [1],Potency [2],Potency [3],Potency [4],Potency [5],Potency [6],Potency [7],Potency [8],Potency [9],Potency [10],Potency [11],Potency [12],Potency [13],Potency [14],outcome [15],Potency [16],Potency [17],outcome [18],Potency [19],outcome [20]
CN(C)c1ccc(C(=C2C=CC(=[N+](C)C)C=C2)c2ccc(N(C)C)cc2)cc1,13.7 µM (active) and 19.5 µM (active) and 19 µM (active),17.1 µM (active) and 27.3 µM (active) and 23.7 µM (active),7.66 µM (active) and 2.17 µM (active) and 3.76 µM (active),9.64 µM (active) and 12.2 µM (active) and 13.3 µM (active),17.7 µM (active) and 35.6 µM (active) and 17.4 µM (active),7.66 µM (active) and 6.86 µM (active) and 5.96 µM (active),8.59 µM (active) and 7.7 µM (active) and 5.31 µM (active),inactive,9.64 µM (active) and 4.33 µM (active) and 11.9 µM (active),19.4 µM (active) and 54.9 µM (active),,,,,,,,,,
CCN(CC)c1ccc2c(-c3ccc(S(=O)(=O)O)cc3S(=O)(=O)[O-])c3ccc(=[N+](CC)CC)cc-3oc2c1,inactive,31.6 µM (active),,22.4 µM (active),26 µM (active),31.6 µM (active),28.2 µM (active),inactive,28.2 µM (active),inactive,inactive,28.2 µM (active),28.2 µM (active),inactive,,,,,,
OCCN1CCN(CCCN2c3ccccc3Sc3ccc(C(F)(F)F)cc32)CC1,23.9 µM (active),inactive,,29.8 µM (active),inactive,,,inactive,29.8 µM (active),19 µM (active),,inactive,inactive,,inactive,inactive,inactive,,,
Cc1cc(C(C)(C)C)c(O)c(C)c1Cn1c(=O)n(Cc2c(C)cc(C(C)(C)C)c(O)c2C)c(=O)n(Cc2c(C)cc(C(C)(C)C)c(O)c2C)c1=O,inactive,inactive,,inactive,inactive,inactive,inactive,,inactive,,inactive,,,inactive,,,inactive,,,
OCC(F)(F)F,inactive,inactive,inactive,,inactive,inactive,inactive,inactive,inactive,inactive,,inactive,inactive,inactive,,,inactive,,,
CC(C)=CCC1=C(O)c2ccccc2C(=O)C1=O,inactive,inactive,inactive,,,,,27.1 µM (active),,,inactive,inactive,2.42 µM (active),inactive,,,,,,
Clc1sc(Cl)c(Cl)c1Cl,inactive,inactive,,inactive,inactive,inactive,inactive,inactive,inactive,inactive,,inactive,inactive,inactive,,,inactive,,,
O=C(O)Cc1ccccc1Nc1c(Cl)cccc1Cl,inactive,inactive,,,inactive,inactive,inactive,,inactive,inactive,,inactive,,,,,inactive,inactive,,
CC(C)(C)C1CCC(=O)CC1,inactive,inactive,inactive,inactive,inactive,inactive,inactive,,,inactive,,,inactive,inactive,,,inactive,,,
CCCCCCCC,inactive,inactive,inactive,inactive,,inactive,inactive,inactive,inactive,inactive,,inactive,,inactive,,,inactive,,,
Cc1c(C)c2c(c(C)c1O)CC[C@@](C)(CCC[C@H](C)CCC[C@H](C)CCCC(C)C)O2,inactive,inactive,,inactive,inactive,inactive,inactive,,inactive,inactive,inactive,,,,,,,,,
CC[N+](CC)(CC)CCOc1ccc(/C=C/c2ccccc2)cc1,inactive,inactive,,,,,inactive,inactive,,,inactive,,,inactive,inactive,12.3 µM (active),inactive,inactive,8.74 µM (active),inactive
O[C@@H]([C@H](O)[C@H](O)CBr)[C@H](O)CBr,inactive,inactive,inactive,,,inactive,inactive,,inactive,inactive,inactive,,,,,,inactive,,,
CC[N+](CC)(CC)CCOC(=O)C(C1CCCC1)C1CCCC1,inactive,inactive,,inactive,,inactive,inactive,,inactive,inactive,inactive,,,inactive,,,,,,
O=C(O)c1cc(O)c2ccccc2c1O,30.9 µM (active),61.1 µM (active),68.6 µM (active),27.3 µM (active),,21.7 µM (active),24.3 µM (active),1.54 µM (active),30.6 µM (active),11 µM (active),,38.6 µM (active),,inactive,,,,,,
CN1CCCCC1CCN1c2ccccc2Sc2ccc(S(C)=O)cc21 (stereo not drawn),inactive,inactive,,,,inactive,inactive,inactive,,,inactive,,,,,,inactive,,,
O=C(Nc1ccc2c(O)c(N=Nc3ccc(N=Nc4ccc(S(=O)(=O)O)cc4)cc3)c(S(=O)(=O)O)cc2c1)c1ccccc1,inactive,24.3 µM (active),,24.3 µM (active),35.6 µM (active),24.3 µM (active),27.3 µM (active),inactive,24.3 µM (active),,inactive,,27.3 µM (active),inactive,,,inactive,,,
CCCCCCCCCCCCCC[N+](C)(C)C,10.6 µM (active) and 15.5 µM (active) and 21.3 µM (active),61.1 µM (active) and inactive,,29.6 µM (active) and 15.3 µM (active),68.6 µM (active),23.5 µM (active),13.2 µM (active) and 27.3 µM (active),inactive,23.5 µM (active) and 54.4 µM (active) and inactive,42.2 µM (active),inactive,59.1 µM (active) and inactive,,inactive,,,,,,
